# Test results reported in PubChem BioAssay (Tox21).
# Inconclusive results are not listed. Where a call stands in place of a potency, no number is given. A number with no mark means an inactive call. Active and inactive are the calls of the source. Unless noted, the call rests on the fitted dose curve; in most records, active means well fitted curve in the direction sought with a large enough effect in the repeat runs; inconclusive means weak or mixed curves; inactive means no such curve, though single readings can be large; an effect the other way counts as inactive or inconclusive.
# Experiments:
# [1] = target: Luciferin 4-monooxygenase (Photinus pyralis) (UniProt P08659); assay: qHTS assay to identify small molecule inhibitors of firefly luciferase (AID 1224835); further: nearly all actives have a fitted effect of over 25% in size; further: potency means the concentration at half of the fitted maximal effect
# Outline: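 Quantitative HTS format; KM concentrations of both substrates. Purified P. pyralis FLuc activity quantified from luminescence images.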
# [2] = qHTS assay to identify small molecule agonists of the constitutive androstane receptor (CAR) signaling pathway - cell viability counter screen (AID 1224836); further: nearly all actives have a fitted effect of over 45% in size; further: potency means the concentration at half of the fitted maximal effect
# Outline: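 Cell viability multiplexed with the CAR agonist screen: CellTiter-Fluor fluorescence after 23 hr at 37 C. HepG2-CYP2B6-hCAR cells got compounds at 15 concentrations with PK11195 at 0.75 uM final.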
# [3] = qHTS assay to identify small molecule antagonists of the constitutive androstane receptor (CAR) signaling pathway - cell viability counter screen (AID 1224837); further: nearly all actives have a fitted effect of over 45% in size; further: potency means the concentration at half of the fitted maximal effect
# Outline: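 Fluorescence from CellTiter-Fluor served as the viability signal. Human hepatoma HepG2 cells stably bearing hCAR and CYP2B6-2.2kb received compound plus CITCO (50 nM final) for 23 hr.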
# [4] = target: Nuclear receptor subfamily 1 group I member 3 (Homo sapiens) (UniProt Q14994); assay: qHTS assay to identify small molecule antagonists of the constitutive androstane receptor (CAR) signaling pathway (AID 1224838);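 further: HepG2 cells stably expressing hCAR with CYP2B6 luciferase reporter stimulated by CITCO; nearly all actives have a fitted effect of over 40% in size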
# Outline: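 Quantitative HTS in double-stable HepG2-CYP2B6-hCAR cells. After 4 h plating, cells get compound (15 concentrations) and CITCO at 50 nM final, incubate 24 h at 37 C, then ONE-Glo luminescence is read.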
# [5] = target: Nuclear receptor subfamily 1 group I member 3 (Homo sapiens) (UniProt Q14994); assay: qHTS assay to identify small molecule agonists of the constitutive androstane receptor (CAR) signaling pathway (AID 1224839); further: nearly all actives have a fitted effect of over 15% in size; further: potency means the concentration at half of the fitted maximal effect
# Outline: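 Luminescent ONE-Glo read-out after 24 hr, 37 C exposure of double-stable HepG2-CYP2B6-hCAR reporter cells to a 15-point compound series, in the presence of 0.75 uM PK11195 (final).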
# [6] = qHTS assay to identify small molecule antagonists of the estrogen related receptor signaling pathway with the pleiotropic PPARgamma coactivator (PGC) from Tox21 10K library - cell viability counter screen (AID 1224840; active means well fitted cell-killing curve with a large enough effect in the repeat runs, not every such curve was filed as active; further: nearly all actives have a fitted effect of over 40% in size; further: potency means the concentration at half of the fitted maximal effect)
# Outline: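 Compounds in DMSO, alongside positive and negative controls, were pinned onto PGC/ERR cells (2,000 per well). Exposure lasted 17.5 hours at 37 C, followed by a 30-minute CellTiter-Fluor incubation and fluorescence reading.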
# [7] = qHTS assay to identify small molecule agonists of the estrogen related receptor signaling pathway with the pleiotropic PPARgamma coactivator (PGC) from Tox21 10K library (AID 1224842); further: nearly all actives have a fitted effect of over 15% in size; further: potency means the concentration at half of the fitted maximal effect
# Outline: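 PGC/ERR reporter cells (NTP line) were seeded 2,000 per well, rested 6 h at 37 C/5% CO2, then pin-dosed with compounds in DMSO for 18 h at 37 C; luciferase read by One-Glo luminescence after 30 min at room temperature.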
# [8] = qHTS assay to identify small molecule antagonists of the estrogen related receptor signaling pathway with the pleiotropic PPARgamma coactivator (PGC) from Tox21 10K library (AID 1224841; call rule not given here; further: actives are mostly falling curves and most rising ones were filed inactive; nearly all actives have a fitted effect of over 50% in size; further: potency means the concentration at half of the fitted maximal effect)
# Outline: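 Compound exposure ran 18 hours at 37 C in PGC/ERR cells (2,000/well) that had first rested 6 hours in a 37 C/5% CO2 incubator. Luciferase activity was then detected with One-Glo after a 30-minute room-temperature step.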
# [9] = qHTS assay to identify small molecule antagonists of the estrogen related receptor (ERR) signaling pathway from Tox21 library - cell viability counter screen (AID 1224834); further: nearly all actives have a fitted effect of over 30% in size; further: potency means the concentration at half of the fitted maximal effect
# Outline: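 Viability readout (CellTiter-Fluor fluorescence, 30 min at 37 C) multiplexed with the ERR assay; cells treated 17.5 h at 37 C with compounds delivered in DMSO.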
# Sequence of Luciferin 4-monooxygenase (Photinus pyralis) (P08659 whole entry, looked up): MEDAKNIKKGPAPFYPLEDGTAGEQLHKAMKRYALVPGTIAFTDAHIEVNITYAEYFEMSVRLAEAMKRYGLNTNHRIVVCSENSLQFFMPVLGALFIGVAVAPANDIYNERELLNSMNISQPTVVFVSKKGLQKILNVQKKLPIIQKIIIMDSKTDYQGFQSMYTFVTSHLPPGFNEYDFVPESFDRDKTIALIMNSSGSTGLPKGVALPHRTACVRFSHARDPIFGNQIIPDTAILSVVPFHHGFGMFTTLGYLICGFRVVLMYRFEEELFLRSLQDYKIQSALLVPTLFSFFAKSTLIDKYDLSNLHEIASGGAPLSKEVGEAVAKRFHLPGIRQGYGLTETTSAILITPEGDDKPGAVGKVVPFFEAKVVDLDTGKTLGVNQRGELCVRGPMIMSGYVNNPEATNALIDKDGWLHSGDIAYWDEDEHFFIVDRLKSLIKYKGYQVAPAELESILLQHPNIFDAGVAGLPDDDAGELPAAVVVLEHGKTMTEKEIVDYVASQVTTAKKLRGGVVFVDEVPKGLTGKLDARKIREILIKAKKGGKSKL
# Sequence of Nuclear receptor subfamily 1 group I member 3 (Homo sapiens) (Q14994 whole entry, looked up): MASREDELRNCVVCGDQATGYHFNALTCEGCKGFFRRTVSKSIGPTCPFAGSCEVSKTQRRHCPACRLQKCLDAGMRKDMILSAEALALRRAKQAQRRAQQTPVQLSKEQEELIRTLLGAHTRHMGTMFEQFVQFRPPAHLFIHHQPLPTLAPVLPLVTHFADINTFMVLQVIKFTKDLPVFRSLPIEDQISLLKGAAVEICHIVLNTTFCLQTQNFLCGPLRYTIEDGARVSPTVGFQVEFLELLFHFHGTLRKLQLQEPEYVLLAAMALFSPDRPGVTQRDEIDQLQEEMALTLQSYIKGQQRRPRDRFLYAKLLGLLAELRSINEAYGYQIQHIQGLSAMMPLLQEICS
SMILES,Potency [1],Potency [2],Potency [3],Potency [4],Potency [5],Potency [6],Potency [7],Potency [8],Potency [9]
C=CC(=O)OCC1CC2CC1C1CCC(COC(=O)C=C)C21 (configuration not stated),inactive,inactive,inactive,inactive,inactive,68.6 µM (active),,,
C/C=C(/C(=C/C)c1ccc(O)cc1)c1ccc(O)cc1,inactive,inactive,inactive,inactive,inactive,inactive,,,
CC(C)(O)c1ccc(CNC(=O)c2cccnc2Oc2ccc3nonc3c2)cc1,inactive,inactive,inactive,inactive,24.3 µM (active),,inactive,,
CC(C)(c1ccccc1)c1ccccc1,inactive,inactive,inactive,inactive,,inactive,,,
Cc1ccc(OC(=O)c2ccccc2O)cc1,6.33 µM (active),inactive,inactive,inactive,inactive,inactive,,,
CC(CN(C)C)C(C)(O)Cc1ccc(Cl)cc1 (configuration not stated),inactive,inactive,inactive,inactive,inactive,inactive,inactive,inactive,
COC(=O)C1=C(C)NC(C)=C(C(=O)O[C@@H]2CCCN(Cc3ccccc3)C2)[C@@H]1c1cccc([N+](=O)[O-])c1,inactive,inactive,inactive,inactive,inactive,inactive,inactive,,
CC(CO)CO,inactive,inactive,inactive,inactive,inactive,inactive,inactive,inactive,
CCOc1cccc(-n2cc(C(=O)N3CCN(c4cc(C(=O)O)c5ccccc5c4)CC3)nc2-c2ccc(C)cc2)c1,inactive,inactive,inactive,inactive,inactive,,inactive,,
O=[N+]([O-])c1ccc(O/N=C/c2cc(Br)c(O)c(Br)c2)c([N+](=O)[O-])c1,,,34.2 µM (active),inactive,,48.3 µM (active),,,30.5 µM (active)
CCCCC(CC)CN (configuration not stated),inactive,inactive,inactive,inactive,inactive,inactive,inactive,,
COc1ccccc1NC(=O)c1cc2ccccc2cc1O,17.8 µM (active),inactive,inactive,inactive,17.2 µM (active),inactive,inactive,15.4 µM (active),
Cc1ccc(C(C)(C)O)cc1,inactive,inactive,inactive,inactive,,inactive,,,
COc1cc(C(=O)NCCCCCC(=O)O)cc(OC)c1OC,inactive,inactive,inactive,inactive,inactive,inactive,inactive,inactive,
CC1(C)[C@@H](OC(=O)CCC(=O)O)CC[C@]2(C)[C@H]3C(=O)C=C4[C@@H]5C[C@@](C)(C(=O)O)CC[C@]5(C)CC[C@@]4(C)[C@]3(C)CC[C@@H]12,inactive,inactive,inactive,inactive,inactive,inactive,inactive,,
CC(C)C=O,,inactive,inactive,inactive,inactive,inactive,inactive,inactive,inactive
N#[N+]c1ccc2c(S(=O)(=O)[O-])cccc2c1O,44.8 µM (active),inactive,inactive,inactive,inactive,inactive,inactive,,
CS(=O)(=O)c1ccc(-c2cn3ccccc3n2)cc1,,inactive,,inactive,2.11 µM (active),inactive,,,inactive
O=C(OCC(O)CO)c1ccccc1Nc1ccnc2cc(Cl)ccc12 (configuration not stated),,inactive,inactive,inactive,inactive,inactive,inactive,inactive,29.8 µM (active)
CC(=O)Oc1ccc([N+](=O)[O-])cc1CCl,inactive,43.3 µM (active),30.6 µM (active),inactive,inactive,30.6 µM (active),inactive,inactive,
OCCOCC#CCOCCO,inactive,inactive,inactive,inactive,inactive,inactive,,,
COC(=O)[C@H]1[C@H]2C[C@@H]3c4[nH]c5cc(OC)ccc5c4CCN3C[C@H]2C[C@@H](OC(=O)/C=C/c2ccc(O)c(OC)c2)[C@@H]1OC,inactive,inactive,inactive,inactive,inactive,inactive,inactive,,
Oc1cccc(O)c1O,inactive,,inactive,inactive,inactive,inactive,8.56 µM (active),,
C=C/C(C)=C/C/C=C(\C)CCC=C(C)C,inactive,inactive,inactive,inactive,,inactive,inactive,inactive,
C=CC(=O)[O-].C=CC(=O)[O-].[Zn+2],2.19 µM (active),inactive,inactive,inactive,,inactive,,,
Clc1ccc(Nc2nnc(Cc3ccncc3)c3ccccc23)cc1,,,,inactive,,inactive,inactive,,
